A number with no mark means an inactive call. Activity calls are given as the source filed them. Calls come from the whole dose curve; as a rule, active = well fitted curve in the direction sought with a large enough effect in the repeat runs; inconclusive = weak or mixed curves; inactive = flat fitted curve, though single readings scatter.
Experiment: qHTS assay to test for compound auto fluorescence at 460 nm (blue) in HepG2 cells (AID 720687)
Conditions: autofluorescence 405/460 nm, 1 h; series mostly up to 91.3 µM
Source text: U.S. Tox21 Program National Center for Advancing Translational Sciences [NCATS] NIH Chemical Genomics Center [NCGC] U.S. Environmental Protection Agency [EPA] National Institutes of Environmental Health Sciences [NIEHS] National Toxicology Program [NTP] U.S. Food and Drug Administration [FDA] Tox21 Assay Overview: Compound auto fluorescence often interferes with screening of the compound library against various biological targets and signaling pathways. Some of these compounds may have fluorophoric properties. Such properties may interfere with the assay outputs resulting in false positives and/or negatives. To decrease such complications and ensure the compound activities are relevant in terms of biological response, the Tox21 10K compound library was screened for auto fluorescence. From the fluorophores used as reporter signals in our screening assays, the auto fluorescence equivalencies of compounds against three fluorophores have been evaluated: Triamterene, Fluorescein and Rose Bengal sodium for blue, green and red fluorescence, respectively. The fluorescence intensities were measured using Excitation/Emission wavelengths at 405/460nm, 485/535nm and 540/590nm for blue, green and red labels, respectively. This assay includes the blue fluorescence data.
Tox21 Assay Protocol Summary: 2,000 HepG2 cells in 5 uL of culture medium (MEM containing 10% FBS) per well were dispensed into black wall/clear bottom 1536-well plates using a Multidrop Combi Dispenser (ThermoFisher Scientific, Waltham, MA). The assay plates were incubated overnight at 37 C to allow cell attachment to the well bottom, followed by the transfer of 23 nL compound or DMSO vehicle by a pintool work station (Kalypsys , San Diego, CA). After the assay plates were incubated for 1 hr at 37 C and 5% CO2, fluorescence intensities in the assay plates were measured by an Envision (PerkinElmer, Shelton, CT) plate reader using three labels for measuring blue, green and red fluorescence at […] 460, 535 and 590 nm respectively.
In the case of `CC(C)Nc1ccccc1`, the outcome is reported as “inactive”. In the case of `C/C=C(\C)C(=O)OCCc1ccccc1`, the outcome is reported as “inactive”. In the case of `CCOC(CN1CCN(CC(C)C(=O)c2ccccc2)CC1)c1ccccc1` (stereo not given), the outcome is reported as “inactive”. With `CC(=O)Nc1ccc(OC(=O)c2ccccc2OC(C)=O)cc1` the outcome was “inactive”. With `CC(CO)(CO)CO` the outcome was “inactive”. In the case of `CCCCOCC(C)O` (stereo not given), the outcome is reported as “inactive”. With `c1ccc(-c2nn[nH]n2)cc1` the outcome was “inactive”. For `CCCCCCCCCOC(=O)CCCCC(=O)OCCCCCCC`, the outcome was “inactive”. For `C=CC/C=C/C`, the outcome was “inactive”. Work on `CCCC(=O)Nc1ccc(OCC(O)CNC(C)C)c(C(C)=O)c1` (stereo not given) yielded a fluorescence, % of fluorescent control of 0.0344% [at 18.6 µM]. With `N[C@@H](CSCCCO)C(=O)O` the outcome was “inactive”. Work on `CC(C)(C)NC[C@H](O)COc1cccc2c1CCCC2=O` yielded a fluorescence, % of fluorescent control of 0.0464% [at 18.6 µM]. With `CC(C)[C@H]1CC[C@H](C)C[C@@H]1O` the outcome was “inactive”. For `O=C(O)CNC(=O)CNC(=O)CNC(=O)CSC(=O)c1ccccc1`, the outcome was “inactive”. For `C=Cc1ccc(C(C)(C)C)cc1`, the outcome was “inactive”. With `CCCCOC(=O)C(C)O` (stereo not given) the outcome was “inactive”. With `CC(=O)c1cc(C)oc1C` the outcome was “inactive”. In the case of `Cc1ccc(C(C)NC(=O)[C@@H](NC(=O)OC(C)C)C(C)C)cc1` (stereo not given in full), the outcome is reported as “inactive”. In the case of `Cc1ccc(C(=O)O)cc1[N+](=O)[O-]`, the outcome is reported as “inactive”. With `CCCCCc1cccc(=O)o1` the outcome was “inactive”. In the case of `OC1OCCOC1O` (stereo not given), the outcome is reported as “inactive”. For `OCC(O)CN1CCN(c2ccccc2)CC1` (stereo not given), the outcome was “inactive”. With `CCC[C@@H]1C[C@@H](C(=O)N[C@@H]([C@H]2O[C@H](SC)[C@H](O)[C@@H](O)[C@H]2O)[C@@H](C)O)N(C)C1` the outcome was “inactive”. For `CC(C)OC(=O)CCC(=O)OC(C)C`, the outcome was “inactive”. In the case of `C=C(C)C1CC=C(C)C(=O)C1` (stereo not given), the outcome is reported as “inactive”. In the case of `CCC(=O)CC`, the outcome is reported as “inactive”. With `C=CCN1C[C@H](C(=O)N(CCCN(C)C)C(=O)NCC)C[C@@H]2c3cccc4[nH]cc(c34)C[C@H]21` the outcome was “inactive”. In the case of `CN(C)CCCCl`, the outcome is reported as “inactive”. With `C=C(C)c1cccc(C(C)(C)N=C=O)c1` the outcome was “inactive”. With `CN(C)CCOC(=O)C(c1ccccc1)C1(O)CCCC1` (stereo not given) the outcome was “inactive”. For `Cc1c(Cl)cccc1Cl`, the outcome was “inactive”. With `CC(C)OC(=O)OCOP(=O)(CO[C@H](C)Cn1cnc2c(N)ncnc21)OCOC(=O)OC(C)C` the outcome was “inactive”. With `CC(C)Cn1cnc2c1c(=O)n(C)c(=O)n2C` the outcome was “inactive”. In the case of `CCO`, the outcome is reported as “inactive”. With `CCCCCC/C=C/C(=O)OC` the outcome was “inactive”. In the case of `Cc1cccc(Cl)c1`, the outcome is reported as “inactive”. With `OCCN1CCOCC1` the outcome was “inactive”. For `CC(C)CCOC(=O)c1ccccc1`, the outcome was “inactive”. For `OC[C@@H](O)C(O)[C@@H](O)CO` (stereo not given in full), the outcome was “inactive”. For `CCCC(=O)OC/C=C(\C)CCC=C(C)C`, the outcome was “inactive”.

Source: PubChem BioAssay (Tox21)
% is set by controls: 0 for no effect and ±100 for the full control effect.
